Source: the supplement of paper PMC10849652
Targets with a hit are over-represented here; the source holds about 8,800 in all. About 0.5% of all pairs of compound and target were hits. A number with no mark means an inactive call.

How the values were obtained:
Assay in all cases: log2 fold change, soluble protein after heating vs DMSO (PISA); higher = thermal stabilisation; K562 lysate, 10 uM; active = over 0.2 and 3.5 SD of the protein, either way, in both replicates (recomputed)
[1] = compound: Cc1cn(-c2cc(NC(=O)c3ccc(C)c(Nc4nccc(-c5cccnc5)n4)c3)cc(C(F)(F)F)c2)cn1 [nilotinib]
Procedure, shortened: (§1)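 Soluble protein was defined as the supernatant remaining after 21,000xg for 90 min, following pooling of heated aliquots and adjustment to 0.5% NP-40 at 4°C. Before that, crude K562 extract at 1 mg/mL protein in PBS pH 7.4 with 1 mM MgCl2 was treated with 10 μM compound for 30 min and heated for 3 min across 48°C-58°C. Quantification used TMTpro 16plex LC-MS/MS with channel sums equalised, and values are log-two fold changes in thermal stability relative to solvent controls from duplicates.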

[2] = compound: Cc1nc(Nc2n[nH]c3c2CN(C(=O)N[C@H](CN(C)C)c2ccccc2)C3(C)C)c2sccc2n1
Procedure, shortened: as §1

[3] = compound: Cc1nc(Nc2ncc(C(=O)Nc3c(C)cccc3Cl)s2)cc(N2CCN(CCO)CC2)n1 [dasatinib]
Procedure, shortened: as §1

[4] = compound: Cc1ncc(-c2ccnc(Nc3ccc(S(C)(=O)=O)cc3)n2)n1C(C)C
Procedure, shortened: as §1

[5] = compound: Cn1cc(-c2ccc3c(c2)CCN3C(=O)Cc2cccc(C(F)(F)F)c2)c2c(N)ncnc21
Procedure, shortened: as §1

[6] = compound: Cn1cc(CNCC2CCN(c3ncc(C(=O)NO)cn3)CC2)c2ccccc21 [quisinostat]
Procedure, shortened: as §1

[7] = compound: Cn1cncc1[C@@](N)(c1ccc(Cl)cc1)c1ccc2c(c1)c(-c1cccc(Cl)c1)cc(=O)n2C [tipifarnib]
Procedure, shortened: as §1

[8] = compound: NC(=O)Nc1cc(-c2cccc(F)c2)sc1C(=O)N[C@H]1CCCNC1
Procedure, shortened: as §1

[9] = compound: NC(=O)c1cnc(N[C@@H]2CCCC[C@@H]2N)nc1Nc1cccc(-n2nccn2)c1
Procedure, shortened: as §1

[10] = compound: NC1(c2ccc(-c3nc4ccn5c(=O)[nH]nc5c4cc3-c3ccccc3)cc2)CCC1
Procedure, shortened: as §1

[11] = compound: NCC(=O)Nc1ccc(-n2nc(C(F)(F)F)cc2-c2ccc3c(ccc4ccccc43)c2)cc1
Procedure, shortened: as §1

[12] = compound: O=C(CCCCCCC(=O)Nc1ccccc1)NO [vorinostat]
Procedure, shortened: as §1

[13] = compound: O=C(O)c1ccc2c(c1)nc(Nc1cccc(Cl)c1)c1ccncc12 [silmitasertib]
Procedure, shortened: as §1

[14] = compound: O=C1NC(=O)C(c2cnc3ccccn23)=C1c1cn2c3c(cc(F)cc13)CN(C(=O)N1CCCCC1)CC2
Procedure, shortened: as §1

[15] = compound: c1cn2cc(-c3ccc4cn[nH]c4c3)nc(Nc3ccc(N4CCOCC4)cc3)c2n1 [entospletinib]
Procedure, shortened: as §1

Sequence of UniProt Q9H4A5 (Q9H4A5 whole entry, looked up): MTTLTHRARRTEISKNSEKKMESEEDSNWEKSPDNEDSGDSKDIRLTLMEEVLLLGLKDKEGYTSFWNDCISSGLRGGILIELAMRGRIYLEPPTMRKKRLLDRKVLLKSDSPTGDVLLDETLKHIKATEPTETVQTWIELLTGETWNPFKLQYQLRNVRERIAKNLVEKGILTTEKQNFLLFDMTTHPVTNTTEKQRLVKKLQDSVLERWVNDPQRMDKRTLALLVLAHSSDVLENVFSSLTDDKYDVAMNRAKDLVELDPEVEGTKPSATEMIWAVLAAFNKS
Sequence of UniProt P40939 (P40939 whole entry, looked up): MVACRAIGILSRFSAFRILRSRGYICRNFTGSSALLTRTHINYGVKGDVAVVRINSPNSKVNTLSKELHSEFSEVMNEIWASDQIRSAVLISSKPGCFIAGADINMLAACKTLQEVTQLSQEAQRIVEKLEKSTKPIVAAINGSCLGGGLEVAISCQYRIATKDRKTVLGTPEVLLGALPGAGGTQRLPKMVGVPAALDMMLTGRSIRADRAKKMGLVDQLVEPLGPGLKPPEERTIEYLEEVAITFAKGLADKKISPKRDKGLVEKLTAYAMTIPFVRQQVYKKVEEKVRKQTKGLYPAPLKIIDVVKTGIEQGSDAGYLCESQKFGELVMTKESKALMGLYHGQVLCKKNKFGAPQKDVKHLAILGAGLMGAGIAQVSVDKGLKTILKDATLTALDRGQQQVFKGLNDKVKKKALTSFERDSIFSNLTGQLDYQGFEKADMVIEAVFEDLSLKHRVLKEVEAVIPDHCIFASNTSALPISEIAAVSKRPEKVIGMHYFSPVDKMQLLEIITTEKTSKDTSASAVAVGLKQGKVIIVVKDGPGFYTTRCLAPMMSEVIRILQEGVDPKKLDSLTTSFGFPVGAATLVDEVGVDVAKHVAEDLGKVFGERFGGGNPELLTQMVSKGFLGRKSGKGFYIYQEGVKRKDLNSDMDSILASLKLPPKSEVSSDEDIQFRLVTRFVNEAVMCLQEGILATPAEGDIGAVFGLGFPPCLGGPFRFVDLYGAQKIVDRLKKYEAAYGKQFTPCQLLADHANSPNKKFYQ
Sequence of UniProt P41252 (P41252 whole entry, looked up): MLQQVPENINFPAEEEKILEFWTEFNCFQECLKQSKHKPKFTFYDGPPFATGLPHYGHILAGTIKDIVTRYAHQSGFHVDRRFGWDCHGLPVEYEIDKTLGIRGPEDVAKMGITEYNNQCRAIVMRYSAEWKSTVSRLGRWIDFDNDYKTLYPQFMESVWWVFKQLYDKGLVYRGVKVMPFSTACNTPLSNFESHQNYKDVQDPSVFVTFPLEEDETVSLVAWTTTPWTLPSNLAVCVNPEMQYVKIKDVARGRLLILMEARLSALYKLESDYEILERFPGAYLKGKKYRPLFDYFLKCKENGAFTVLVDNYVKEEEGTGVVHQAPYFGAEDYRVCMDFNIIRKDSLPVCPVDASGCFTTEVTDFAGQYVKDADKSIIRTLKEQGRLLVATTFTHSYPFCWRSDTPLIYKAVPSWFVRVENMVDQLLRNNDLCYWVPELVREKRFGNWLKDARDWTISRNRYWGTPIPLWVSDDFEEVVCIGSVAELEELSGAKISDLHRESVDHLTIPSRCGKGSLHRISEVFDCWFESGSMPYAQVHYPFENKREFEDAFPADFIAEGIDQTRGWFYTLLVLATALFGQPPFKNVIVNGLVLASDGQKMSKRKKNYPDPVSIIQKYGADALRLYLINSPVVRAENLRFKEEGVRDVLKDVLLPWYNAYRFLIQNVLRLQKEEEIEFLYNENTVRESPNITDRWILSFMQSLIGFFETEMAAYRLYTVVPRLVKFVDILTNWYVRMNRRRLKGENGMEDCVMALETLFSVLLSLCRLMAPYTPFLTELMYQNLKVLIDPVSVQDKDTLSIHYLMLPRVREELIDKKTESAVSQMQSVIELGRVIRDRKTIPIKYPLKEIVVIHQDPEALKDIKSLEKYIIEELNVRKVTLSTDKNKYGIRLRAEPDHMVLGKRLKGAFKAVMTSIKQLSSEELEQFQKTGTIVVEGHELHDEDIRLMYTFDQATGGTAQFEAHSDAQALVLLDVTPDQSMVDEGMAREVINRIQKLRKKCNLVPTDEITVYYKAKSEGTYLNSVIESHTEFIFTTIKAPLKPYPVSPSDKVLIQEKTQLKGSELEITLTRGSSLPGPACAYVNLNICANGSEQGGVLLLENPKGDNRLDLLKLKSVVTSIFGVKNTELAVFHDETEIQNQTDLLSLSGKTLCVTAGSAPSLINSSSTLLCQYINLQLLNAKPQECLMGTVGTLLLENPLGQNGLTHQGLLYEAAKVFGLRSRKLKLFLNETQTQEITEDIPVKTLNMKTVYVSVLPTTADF
Sequence of UniProt P04792 (P04792 whole entry, looked up): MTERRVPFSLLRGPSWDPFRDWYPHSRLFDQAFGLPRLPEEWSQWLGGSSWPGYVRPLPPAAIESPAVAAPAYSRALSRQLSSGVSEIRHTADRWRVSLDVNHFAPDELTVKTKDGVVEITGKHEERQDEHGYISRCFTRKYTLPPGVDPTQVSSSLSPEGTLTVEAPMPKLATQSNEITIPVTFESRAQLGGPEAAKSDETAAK
Sequence of UniProt A6NDN3 (A6NDN3 whole entry, looked up): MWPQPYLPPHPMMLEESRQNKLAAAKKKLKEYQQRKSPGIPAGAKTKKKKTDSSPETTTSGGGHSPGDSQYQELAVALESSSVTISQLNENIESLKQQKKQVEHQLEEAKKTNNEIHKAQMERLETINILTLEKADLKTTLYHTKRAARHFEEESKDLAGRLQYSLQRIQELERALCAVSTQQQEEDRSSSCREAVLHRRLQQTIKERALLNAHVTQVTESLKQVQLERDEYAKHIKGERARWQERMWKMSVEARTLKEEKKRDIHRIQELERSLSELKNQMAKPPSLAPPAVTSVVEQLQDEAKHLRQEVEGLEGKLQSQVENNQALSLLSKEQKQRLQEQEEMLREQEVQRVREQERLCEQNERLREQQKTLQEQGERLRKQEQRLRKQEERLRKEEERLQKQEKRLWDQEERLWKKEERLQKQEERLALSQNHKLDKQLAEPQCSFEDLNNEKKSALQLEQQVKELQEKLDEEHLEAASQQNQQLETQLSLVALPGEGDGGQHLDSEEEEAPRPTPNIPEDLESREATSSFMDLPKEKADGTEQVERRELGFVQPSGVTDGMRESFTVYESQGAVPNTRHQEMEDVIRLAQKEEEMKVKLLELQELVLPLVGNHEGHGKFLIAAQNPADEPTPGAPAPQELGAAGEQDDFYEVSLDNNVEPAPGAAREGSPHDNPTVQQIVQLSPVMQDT
Sequence of UniProt P35914 (P35914 whole entry, looked up): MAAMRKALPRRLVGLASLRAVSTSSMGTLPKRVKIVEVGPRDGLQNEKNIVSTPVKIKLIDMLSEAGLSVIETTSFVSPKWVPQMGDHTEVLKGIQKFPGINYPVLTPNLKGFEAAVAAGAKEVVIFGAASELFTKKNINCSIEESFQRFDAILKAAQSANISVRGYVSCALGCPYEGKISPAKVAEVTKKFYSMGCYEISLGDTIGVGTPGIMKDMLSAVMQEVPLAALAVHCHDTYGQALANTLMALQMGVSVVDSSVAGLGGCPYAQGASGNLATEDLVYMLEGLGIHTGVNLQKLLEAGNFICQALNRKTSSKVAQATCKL
Sequence of UniProt O94927 (O94927 whole entry, looked up): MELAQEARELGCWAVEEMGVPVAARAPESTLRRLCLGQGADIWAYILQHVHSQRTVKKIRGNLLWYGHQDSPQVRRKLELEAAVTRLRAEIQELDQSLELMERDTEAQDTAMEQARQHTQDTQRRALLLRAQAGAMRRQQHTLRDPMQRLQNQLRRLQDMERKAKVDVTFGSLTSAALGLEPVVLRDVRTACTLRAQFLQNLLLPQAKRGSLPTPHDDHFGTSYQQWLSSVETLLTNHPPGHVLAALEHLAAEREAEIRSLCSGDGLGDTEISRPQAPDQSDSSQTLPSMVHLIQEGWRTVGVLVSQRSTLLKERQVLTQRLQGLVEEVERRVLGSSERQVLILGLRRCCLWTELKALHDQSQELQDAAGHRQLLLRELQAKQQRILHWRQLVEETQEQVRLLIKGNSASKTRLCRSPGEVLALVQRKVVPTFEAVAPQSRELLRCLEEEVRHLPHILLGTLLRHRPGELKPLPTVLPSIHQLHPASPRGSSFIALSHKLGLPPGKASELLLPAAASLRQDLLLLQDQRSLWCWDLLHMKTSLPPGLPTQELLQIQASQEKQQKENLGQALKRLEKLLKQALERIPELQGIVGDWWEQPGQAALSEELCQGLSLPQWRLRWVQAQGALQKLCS
Sequence of UniProt Q1KMD3 (Q1KMD3 whole entry, looked up): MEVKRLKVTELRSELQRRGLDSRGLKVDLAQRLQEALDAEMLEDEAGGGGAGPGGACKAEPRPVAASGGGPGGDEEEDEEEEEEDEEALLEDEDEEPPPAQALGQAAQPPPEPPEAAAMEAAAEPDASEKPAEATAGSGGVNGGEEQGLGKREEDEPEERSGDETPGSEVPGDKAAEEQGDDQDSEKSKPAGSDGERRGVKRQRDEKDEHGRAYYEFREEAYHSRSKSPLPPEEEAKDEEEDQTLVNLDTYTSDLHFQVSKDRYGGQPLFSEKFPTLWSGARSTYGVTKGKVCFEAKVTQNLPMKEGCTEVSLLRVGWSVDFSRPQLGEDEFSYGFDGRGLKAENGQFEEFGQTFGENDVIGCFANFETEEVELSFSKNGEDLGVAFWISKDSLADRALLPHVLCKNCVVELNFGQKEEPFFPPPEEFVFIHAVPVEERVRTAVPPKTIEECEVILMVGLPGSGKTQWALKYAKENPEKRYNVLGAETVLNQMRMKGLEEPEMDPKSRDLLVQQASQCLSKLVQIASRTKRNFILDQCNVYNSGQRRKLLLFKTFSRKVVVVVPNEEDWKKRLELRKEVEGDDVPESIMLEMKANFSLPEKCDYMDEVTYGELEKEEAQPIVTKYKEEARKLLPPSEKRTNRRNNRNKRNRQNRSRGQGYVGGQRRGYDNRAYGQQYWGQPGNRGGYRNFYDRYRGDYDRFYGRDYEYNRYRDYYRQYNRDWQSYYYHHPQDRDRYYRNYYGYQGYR

Target | log2 fold change [1] | log2 fold change [2] | log2 fold change [3] | log2 fold change [4] | log2 fold change [5] | log2 fold change [6] | log2 fold change [7] | log2 fold change [8] | log2 fold change [9] | log2 fold change [10] | log2 fold change [11] | log2 fold change [12] | log2 fold change [13] | log2 fold change [14] | log2 fold change [15]
HADHA (UniProt P40939) | 0.051 | -0.024 | -0.036 | 0.002 | 0.03 | -0.082 | 0.025 | -0.077 | -0.071 | 0.078 | 0.052 | -0.159 | -0.026 | 0.302 | 0.027
IRF2BP1 (UniProt Q8IU81) | 0.018 | 0.016 | -0.082 | -0.019 | 0.032 | -0.099 | -0.124 | 0.057 | -0.03 | 0.045 | 0.021 | -0.4 (active) | -0.003 | -0.03 | 0.01
HSD17B12 (UniProt Q53GQ0) | -0.024 | -0.04 | 0.016 | 0.033 | 0.007 | 0.073 | -0.118 | 0.058 | 0.012 | -0.045 | 0.025 | -0.009 | -0.05 | -0.078 | 0.041
GOLPH3L (UniProt Q9H4A5) | -0.045 | 0.033 | 0 | -0.006 | 0.01 | -0.026 | 0.018 | 0.094 | 0.013 | -0.039 | -0.061 | -0.035 | -0.002 | 0.047 | 0.048
HNRNPM (UniProt P52272) | 0.022 | -0.043 | -0.109 | -0.05 | 0.01 | 0.055 | -0.112 | 0.054 | -0.002 | 0.053 | -0.008 | -0.235 (active) | 0.022 | -0.05 | 0.015
HSPB1 (UniProt P04792) | -0.001 | 0.003 | -0.032 | 0.012 | 0.015 | 0.025 | -0.006 | 0.006 | 0 | 0.006 | 0.019 | -0.013 | -0.027 | -0.001 | 0.013
HMGCL (UniProt P35914) | 0.011 | -0.041 | 0.029 | 0.023 | 0.02 | -0.017 | -0.013 | 0.018 | -0.033 | 0.015 | -0.025 | -0.226 (active) | 0.059 | 0.033 | 0
IMPDH2 (UniProt P12268) | 0 | -0.009 | -0.036 | -0.009 | 0.004 | -0.073 | 0.029 | 0.006 | -0.016 | 0.031 | 0.002 | -1.14 (active) | 0.004 | 0.004 | 0.014
KDM6A (UniProt O15550) | 0.009 | 0.033 | 0.041 | -0.009 | 0.015 | -0.062 | -0.031 | 0.002 | -0.017 | 0.009 | 0.026 | -0.299 (active) | -0.059 | -0.009 | -0.02
HLCS (UniProt P50747) | -0.005 | -0.005 | 0.012 | -0.003 | 0.068 | -0.022 | -0.006 | -0.011 | 0.024 | 0.02 | -0.048 | -0.054 | -0.012 | 0.004 | 0.009
KARS1 (UniProt Q15046) | -0.017 | -0.01 | -0.031 | -0.029 | 0.02 | 0.034 | 0.02 | 0.004 | 0.013 | 0.02 | 0.021 | -0.011 | 0.022 | -0.026 | 0.006
HDGFL2 isoform 2 (UniProt Q7Z4V5) | -0.005 | -0.005 | 0.014 | -0.021 | -0.023 | -0.061 | 0.003 | 0.011 | -0.001 | -0.02 | 0.02 | 0.117 | -0.013 | 0.01 | -0.012
HNRNPUL2 (UniProt Q1KMD3) | -0.037 | 0.02 | 0.002 | 0.009 | -0.005 | -0.046 | 0.008 | 0 | 0.004 | -0.008 | 0.029 | -0.017 | 0.022 | -0.023 | -0.032
HADH isoform 2 (UniProt Q16836) | -0.028 | 0.049 | 0.288 (active) | 0.031 | 0.008 | 0.124 | 0.032 | -0.006 | 0.029 | -0.031 | 0 | -0.029 | 0.005 | 0.006 | 0.022
HAUS6 (UniProt Q7Z4H7) | -0.022 | -0.008 | -0.057 | 0.022 | 0.038 | -0.066 | 0.053 | 0.035 | -0.055 | -0.004 | -0.057 | -0.3 (active) | 0.014 | 0.007 | 0.015
GLYR1 (UniProt Q49A26) | 0.082 | 0.02 | -0.053 | 0.053 | -0.048 | -0.119 | -0.12 | -0.049 | -0.012 | 0.023 | -0.006 | -0.033 | -0.022 | -0.007 | -0.041
IARS (UniProt P41252) | 0.007 | -0.007 | -0.042 | -0.015 | 0.053 | -0.02 | -0.003 | 0.038 | 0.001 | -0.029 | 0.014 | -0.325 (active) | 0.046 | -0.008 | 0.031
GOLGA6B (UniProt A6NDN3) | 0.039 | -0.102 | 0.009 | -0.075 | 0.161 | -0.355 | 0.051 | 0.106 | -0.008 | -0.082 | 0.019 | 0.117 | -0.002 | 0.353 (active) | -0.084
KDM5C (UniProt P41229) | -0.021 | -0.005 | -0.032 | 0.022 | 0.033 | -0.084 | 0.037 | 0.032 | -0.037 | -0.032 | 0.039 | -0.282 (active) | 0.015 | 0 | 0.003
HERC2 (UniProt O95714) | -0.077 | 0.017 | 0.032 | -0.034 | 0.118 | -0.061 | 0.007 | 0.028 | -0.047 | 0.085 | 0.04 | -0.006 | -0.076 | -0.009 | 0.014
HAUS5 (UniProt O94927) | -0.014 | 0.01 | -0.071 | -0.011 | -0.015 | -0.11 | 0.006 | 0.079 | 0.004 | -0.02 | 0.031 | -0.416 (active) | 0.045 | -0.015 | 0.013
